PubChem BioAssay (NCI)
This is part of a sample that, as a whole, favours compounds with a hit. Of some 83,000 tested, about 20% had one in any assay.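 In brief: 96-well plates, 48 h treatment, single concentration, percent growth endpoint.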 Values without a mark were called inactive. Calls of active or inactive are those of the source. The calls were made as follows: active = growth percent below 10; inactive = the rest.

Each compound was assayed on HCT-15 colon (assay: NCI-60 one-dose screen, 48 h (100 = growth as untreated, 0 = no growth, -100 = all killed)). Conditions: 10 µM unless noted.
`O=C(COc1cccc(/C=C2\Oc3ccccc3C2=O)c1)c1ccc([N+](=O)[O-])cc1` showed a growth of 94.2%. With `CC[C@]12C=CCN3CC[C@@]4(c5ccc(OC)cc5N(C)[C@H]4[C@@](O)(C(=O)OC)[C@@H]1OC(=O)CCC(=O)N[C@H](Cc1c[nH]c4ccccc14)C(=O)OC)[C@@H]32` the growth was -24.1% [100 µM] (active). In the case of `C=C(C)[C@@H]1CC[C@]2(C(N)=O)CC[C@]3(C)[C@H](CC[C@@H]4[C@@]5(C)C/C(=C/c6cccnc6)[C@H](O)C(C)(C)[C@@H]5CC[C@]43C)[C@@H]12`, the growth is reported as 18.7% [100 µM]. `CSc1nc2sc3cc(Cl)c(Cl)cc3n2c(=N)c1C#N` showed a growth of 104%. In the case of `COc1ccc(/C=C2\N=C(Nc3ccccc3)N(NC(=O)c3ccccn3)C2=O)cc1`, the growth is reported as 91.6%. `O=C(NCCCNC(=O)OCc1ccc2cccc(O)c2n1)OCc1ccc2cccc(O)c2n1` was tested, and the growth was 1.71% (active). In the case of `COc1cc(C(=O)/C=C/c2c(-c3ccc(F)cc3)nc3sccn23)cc(OC)c1OC`, the growth is reported as 27.8%. Compound `CCCCCCCCCCCCNC(=S)N/N=C/c1ccccc1O` has a growth of 56.9%. Compound `CCCc1cc2cc(-n3nc(C)c4c3CC(C)(C)CC4=O)cc(NC3CCSCC3)c2c(=O)[nH]1` has a growth of 41.4%. Work on `COc1ccc(-c2cc(-c3ccc(OC)c(OC)c3)nc(SCCCCCC(=O)NO)n2)cc1` yielded a growth of 96.5%. In the case of `CCC(C)[C@H](NC(=O)NC(=O)NC(=O)CI)C(=O)OC` (some centres not stated), the growth is reported as 14.9%. `CCN(CC)c1ccc(/C=C/c2ccc3cc(C)ccc3[n+]2CC)cc1` showed a growth of 13.3%.
